# Measured values reported in publication PMC7862700, “An all-to-all approach to the identification of sequence-specific readers for epigenetic DNA modifications on cytosine”.
# Experiments:
# Experiment in all cases: DAPPL (digital affinity profiling via proximity ligation, sequencing); 10 mM Tris-HCl pH 7.5, 50 mM NaCl, 1 mM DTT, 4% glycerol, room temperature, 30 min; GST-TFs on glutathione beads, 16-mer random dsDNA library, 0.1% formaldehyde crosslink after washing; high values mean tight binding
# FLI1 = target: T1, FLI1 (Homo sapiens, UniProt Q01543 1-452); conditions: protein: recombinant; tags: N-terminal GST; dsDNA, one strand shown
# T1 sequence: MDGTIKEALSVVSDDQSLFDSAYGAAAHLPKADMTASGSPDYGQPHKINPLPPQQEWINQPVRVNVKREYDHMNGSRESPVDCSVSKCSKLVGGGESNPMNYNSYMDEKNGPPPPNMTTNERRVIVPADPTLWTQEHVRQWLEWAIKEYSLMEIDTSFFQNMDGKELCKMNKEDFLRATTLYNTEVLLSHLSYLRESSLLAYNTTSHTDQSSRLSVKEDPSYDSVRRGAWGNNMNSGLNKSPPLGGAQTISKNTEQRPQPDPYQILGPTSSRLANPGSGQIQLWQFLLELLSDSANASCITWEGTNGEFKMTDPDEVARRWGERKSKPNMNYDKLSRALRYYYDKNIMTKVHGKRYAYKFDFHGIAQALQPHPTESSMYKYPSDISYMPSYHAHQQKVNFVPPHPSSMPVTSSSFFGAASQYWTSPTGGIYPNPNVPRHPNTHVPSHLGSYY
# How it was run: (§1)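 GST fusions of human transcription factors were expressed in yeast and captured with glutathione beads. Once given DNA barcodes and pooled alongside a tag-only sample, they were incubated for 30 min at room temperature with 200 nmole of a random double-stranded 16-mer DNA library in Tris/NaCl/DTT/glycerol buffer, then washed, crosslinked (0.1% formaldehyde), proximity-ligated, PCR-amplified and sequenced on an Illumina NextSeq500. The binding signal of each hexamer is its read frequency for a factor divided by its frequency for the tag-only sample.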
# ELK1 = target: T2, ELK1 (Homo sapiens, UniProt P19419 1-428); conditions: protein: recombinant; tags: N-terminal GST; dsDNA, one strand shown
# T2 sequence: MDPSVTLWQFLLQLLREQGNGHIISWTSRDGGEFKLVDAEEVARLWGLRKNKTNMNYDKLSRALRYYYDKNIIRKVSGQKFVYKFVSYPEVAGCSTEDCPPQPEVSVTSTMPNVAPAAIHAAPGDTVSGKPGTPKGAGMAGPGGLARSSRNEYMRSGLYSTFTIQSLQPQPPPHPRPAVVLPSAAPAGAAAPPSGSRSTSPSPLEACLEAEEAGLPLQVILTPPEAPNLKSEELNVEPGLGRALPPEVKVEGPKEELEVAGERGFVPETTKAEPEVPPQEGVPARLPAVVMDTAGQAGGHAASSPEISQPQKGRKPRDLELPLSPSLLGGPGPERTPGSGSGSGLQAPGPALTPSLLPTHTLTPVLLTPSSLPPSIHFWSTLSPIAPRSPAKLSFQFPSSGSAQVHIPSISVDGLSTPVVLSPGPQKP
# How it was run: as §1
# GABPA = target: T3, GABPA (Homo sapiens, UniProt Q06546 1-454); conditions: protein: recombinant; tags: N-terminal GST; dsDNA, one strand shown
# T3 sequence: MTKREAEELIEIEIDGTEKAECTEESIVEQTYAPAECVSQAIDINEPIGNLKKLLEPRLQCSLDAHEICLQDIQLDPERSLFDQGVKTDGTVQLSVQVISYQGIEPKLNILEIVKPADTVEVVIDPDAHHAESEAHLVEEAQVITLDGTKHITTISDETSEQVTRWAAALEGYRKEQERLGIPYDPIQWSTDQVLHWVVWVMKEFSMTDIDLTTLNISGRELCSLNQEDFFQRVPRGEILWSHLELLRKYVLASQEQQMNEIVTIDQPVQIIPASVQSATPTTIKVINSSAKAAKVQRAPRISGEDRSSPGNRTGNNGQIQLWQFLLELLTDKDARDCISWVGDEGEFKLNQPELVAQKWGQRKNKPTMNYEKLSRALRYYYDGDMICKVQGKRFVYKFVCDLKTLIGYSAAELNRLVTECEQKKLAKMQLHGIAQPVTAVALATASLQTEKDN
# How it was run: as §1
# ERG = target: T4, ERG (Homo sapiens, UniProt P11308 1-479); conditions: protein: recombinant; tags: N-terminal GST; dsDNA, one strand shown
# T4 sequence: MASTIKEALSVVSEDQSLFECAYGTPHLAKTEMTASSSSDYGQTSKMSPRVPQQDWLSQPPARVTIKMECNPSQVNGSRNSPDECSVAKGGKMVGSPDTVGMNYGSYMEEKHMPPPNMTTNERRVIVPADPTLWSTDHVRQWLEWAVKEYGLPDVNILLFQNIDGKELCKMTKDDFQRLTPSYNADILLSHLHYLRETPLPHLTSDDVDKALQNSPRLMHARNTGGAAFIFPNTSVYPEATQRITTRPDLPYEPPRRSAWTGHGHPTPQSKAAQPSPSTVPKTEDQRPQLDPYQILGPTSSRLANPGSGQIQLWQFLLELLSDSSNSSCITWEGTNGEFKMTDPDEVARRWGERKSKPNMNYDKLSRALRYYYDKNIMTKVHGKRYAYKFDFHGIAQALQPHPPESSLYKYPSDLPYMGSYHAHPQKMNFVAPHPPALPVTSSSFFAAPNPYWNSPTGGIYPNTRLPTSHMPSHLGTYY
# How it was run: as §1
# ELF1 = ELF1 (Homo sapiens, UniProt P32519 1-619); conditions: protein: recombinant; tags: N-terminal GST; dsDNA, one strand shown
# Chain of ELF1 (P32519 whole entry): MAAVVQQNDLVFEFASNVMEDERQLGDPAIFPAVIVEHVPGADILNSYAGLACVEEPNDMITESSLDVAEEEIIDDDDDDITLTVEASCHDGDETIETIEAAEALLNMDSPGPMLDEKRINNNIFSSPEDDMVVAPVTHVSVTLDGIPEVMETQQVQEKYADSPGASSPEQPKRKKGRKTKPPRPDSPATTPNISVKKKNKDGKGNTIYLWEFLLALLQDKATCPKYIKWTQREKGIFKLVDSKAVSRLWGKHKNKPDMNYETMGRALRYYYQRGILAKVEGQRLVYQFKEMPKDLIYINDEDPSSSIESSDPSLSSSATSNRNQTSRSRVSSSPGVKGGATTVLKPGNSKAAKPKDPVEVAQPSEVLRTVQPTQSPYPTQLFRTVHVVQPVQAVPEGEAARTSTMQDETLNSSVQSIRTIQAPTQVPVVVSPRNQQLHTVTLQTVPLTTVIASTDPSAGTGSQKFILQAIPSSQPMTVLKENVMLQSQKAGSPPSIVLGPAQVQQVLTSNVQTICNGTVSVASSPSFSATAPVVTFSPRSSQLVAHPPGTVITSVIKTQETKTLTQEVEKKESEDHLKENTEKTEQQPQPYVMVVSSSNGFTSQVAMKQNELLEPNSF
# How it was run: as §1
# EHF = target: T5, EHF (Homo sapiens, UniProt Q9NZC4 1-300); conditions: protein: recombinant; tags: N-terminal GST; dsDNA, one strand shown
# T5 sequence: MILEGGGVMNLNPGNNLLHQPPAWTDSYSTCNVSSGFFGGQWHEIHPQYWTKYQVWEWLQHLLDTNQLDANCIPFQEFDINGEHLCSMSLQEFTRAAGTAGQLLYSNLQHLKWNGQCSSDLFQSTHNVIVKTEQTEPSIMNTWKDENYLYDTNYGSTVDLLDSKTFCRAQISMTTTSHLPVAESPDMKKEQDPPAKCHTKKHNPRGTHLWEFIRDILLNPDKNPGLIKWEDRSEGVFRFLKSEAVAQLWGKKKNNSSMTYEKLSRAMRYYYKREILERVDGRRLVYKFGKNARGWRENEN
# How it was run: as §1
# SPI1 = SPI1 (Homo sapiens, UniProt P17947 1-270); conditions: protein: recombinant; tags: N-terminal GST; dsDNA, one strand shown
# How it was run: as §1
# SPIB = SPIB (Homo sapiens, UniProt Q01892 1-262); conditions: protein: recombinant; tags: N-terminal GST; dsDNA, one strand shown
# Chain of SPIB (Q01892 whole entry): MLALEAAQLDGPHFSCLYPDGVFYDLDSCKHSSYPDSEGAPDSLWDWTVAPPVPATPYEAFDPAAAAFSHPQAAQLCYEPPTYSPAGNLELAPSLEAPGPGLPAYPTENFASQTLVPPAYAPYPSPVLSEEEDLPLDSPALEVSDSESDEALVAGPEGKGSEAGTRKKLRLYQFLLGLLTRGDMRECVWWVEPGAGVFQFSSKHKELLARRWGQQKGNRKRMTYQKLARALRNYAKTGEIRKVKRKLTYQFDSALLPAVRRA
# How it was run: as §1
# ELK3 = target: T6, ELK3 (Homo sapiens, UniProt P41970 1-407); conditions: protein: recombinant; tags: N-terminal GST; dsDNA, one strand shown
# T6 sequence: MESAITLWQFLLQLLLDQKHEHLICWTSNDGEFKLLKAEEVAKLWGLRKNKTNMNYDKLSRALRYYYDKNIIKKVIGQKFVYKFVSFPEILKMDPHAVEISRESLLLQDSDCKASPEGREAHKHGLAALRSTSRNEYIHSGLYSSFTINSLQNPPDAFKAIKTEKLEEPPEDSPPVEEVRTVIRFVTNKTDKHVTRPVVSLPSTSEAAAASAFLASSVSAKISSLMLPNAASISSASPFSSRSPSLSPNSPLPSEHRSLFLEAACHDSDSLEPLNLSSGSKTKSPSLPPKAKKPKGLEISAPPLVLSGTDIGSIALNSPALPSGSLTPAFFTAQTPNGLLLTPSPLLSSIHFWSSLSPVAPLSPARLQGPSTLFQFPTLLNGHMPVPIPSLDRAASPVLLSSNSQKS
# How it was run: as §1
# FEV = target: T7, FEV (Homo sapiens, UniProt Q99581 1-238); conditions: protein: recombinant; tags: N-terminal GST; dsDNA, one strand shown
# T7 sequence: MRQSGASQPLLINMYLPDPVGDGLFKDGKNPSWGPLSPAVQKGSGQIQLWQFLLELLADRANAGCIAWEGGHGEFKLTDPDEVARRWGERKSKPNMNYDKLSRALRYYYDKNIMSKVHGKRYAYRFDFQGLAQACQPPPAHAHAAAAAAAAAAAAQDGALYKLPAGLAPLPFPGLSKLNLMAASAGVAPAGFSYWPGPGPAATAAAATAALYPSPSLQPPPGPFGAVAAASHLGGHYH
# How it was run: as §1
# ETV5 = ETV5 (Homo sapiens, UniProt P41161 1-510); conditions: protein: recombinant; tags: N-terminal GST; dsDNA, one strand shown
# Chain of ETV5 (P41161 whole entry): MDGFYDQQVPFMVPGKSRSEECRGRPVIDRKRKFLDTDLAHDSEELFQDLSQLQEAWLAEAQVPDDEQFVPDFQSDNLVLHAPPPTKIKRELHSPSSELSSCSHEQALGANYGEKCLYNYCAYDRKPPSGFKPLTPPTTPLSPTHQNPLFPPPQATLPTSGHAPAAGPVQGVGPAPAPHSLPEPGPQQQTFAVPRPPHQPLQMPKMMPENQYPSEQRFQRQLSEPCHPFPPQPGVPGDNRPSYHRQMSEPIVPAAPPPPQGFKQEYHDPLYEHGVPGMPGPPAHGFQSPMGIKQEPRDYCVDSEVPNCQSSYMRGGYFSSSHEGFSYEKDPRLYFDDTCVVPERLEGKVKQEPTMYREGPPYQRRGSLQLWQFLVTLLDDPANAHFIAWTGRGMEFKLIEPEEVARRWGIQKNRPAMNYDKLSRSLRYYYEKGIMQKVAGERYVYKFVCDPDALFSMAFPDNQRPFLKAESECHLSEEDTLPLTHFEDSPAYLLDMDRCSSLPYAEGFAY
# How it was run: as §1
# HSF1 = HSF1 (Homo sapiens, UniProt Q00613 1-529); conditions: protein: recombinant; tags: N-terminal GST; chain copies: 3; dsDNA, one strand shown
# Chain of HSF1 (Q00613 whole entry): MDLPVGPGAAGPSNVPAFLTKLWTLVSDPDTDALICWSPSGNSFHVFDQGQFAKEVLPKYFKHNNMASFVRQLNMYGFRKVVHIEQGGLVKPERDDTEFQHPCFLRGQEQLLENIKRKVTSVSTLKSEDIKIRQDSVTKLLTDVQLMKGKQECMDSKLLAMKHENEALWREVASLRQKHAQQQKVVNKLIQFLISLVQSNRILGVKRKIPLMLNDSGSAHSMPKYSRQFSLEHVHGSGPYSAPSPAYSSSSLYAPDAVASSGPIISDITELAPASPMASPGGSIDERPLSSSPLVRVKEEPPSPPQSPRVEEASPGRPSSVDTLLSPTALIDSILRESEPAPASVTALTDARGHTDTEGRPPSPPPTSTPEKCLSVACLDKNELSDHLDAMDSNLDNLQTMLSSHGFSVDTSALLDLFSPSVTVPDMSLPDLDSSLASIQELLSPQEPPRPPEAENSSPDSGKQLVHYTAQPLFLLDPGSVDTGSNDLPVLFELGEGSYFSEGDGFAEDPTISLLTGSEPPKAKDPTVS
# How it was run: as §1
# SPIC = target: T8, SPIC (Homo sapiens, UniProt Q8N5J4 1-248); conditions: protein: recombinant; tags: N-terminal GST; dsDNA, one strand shown
# T8 sequence: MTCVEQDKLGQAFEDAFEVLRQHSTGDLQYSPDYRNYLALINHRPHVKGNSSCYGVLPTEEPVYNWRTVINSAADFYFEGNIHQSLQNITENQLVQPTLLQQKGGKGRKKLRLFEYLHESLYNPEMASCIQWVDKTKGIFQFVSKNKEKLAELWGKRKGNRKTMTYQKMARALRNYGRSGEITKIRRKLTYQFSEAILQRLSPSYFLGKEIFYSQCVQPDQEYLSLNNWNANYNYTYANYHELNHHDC
# How it was run: as §1
# ELF4 = ELF4 (Homo sapiens, UniProt Q99607 1-663); conditions: protein: recombinant; tags: N-terminal GST; dsDNA, one strand shown
# Chain of ELF4 (Q99607 whole entry): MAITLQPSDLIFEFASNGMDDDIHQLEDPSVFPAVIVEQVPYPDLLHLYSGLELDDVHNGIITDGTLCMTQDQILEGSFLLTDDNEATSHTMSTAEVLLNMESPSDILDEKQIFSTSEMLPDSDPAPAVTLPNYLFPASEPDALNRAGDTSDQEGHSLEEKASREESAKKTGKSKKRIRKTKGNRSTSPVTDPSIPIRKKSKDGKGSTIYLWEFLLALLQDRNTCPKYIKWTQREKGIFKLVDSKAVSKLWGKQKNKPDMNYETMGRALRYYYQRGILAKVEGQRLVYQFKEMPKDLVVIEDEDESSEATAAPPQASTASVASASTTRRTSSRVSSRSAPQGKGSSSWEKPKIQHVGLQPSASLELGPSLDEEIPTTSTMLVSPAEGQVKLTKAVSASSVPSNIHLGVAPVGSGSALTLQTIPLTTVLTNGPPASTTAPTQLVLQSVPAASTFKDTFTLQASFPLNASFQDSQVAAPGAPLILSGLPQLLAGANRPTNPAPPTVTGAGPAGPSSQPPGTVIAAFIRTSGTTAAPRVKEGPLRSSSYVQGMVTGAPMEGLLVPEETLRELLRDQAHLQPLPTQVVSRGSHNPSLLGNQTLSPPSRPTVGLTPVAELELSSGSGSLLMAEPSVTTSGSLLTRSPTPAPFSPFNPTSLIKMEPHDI
# How it was run: as §1
# ELK4 = target: T9, ELK4 (Homo sapiens, UniProt P28324-2 1-405); conditions: protein: recombinant; tags: N-terminal GST; dsDNA, one strand shown
# T9 sequence: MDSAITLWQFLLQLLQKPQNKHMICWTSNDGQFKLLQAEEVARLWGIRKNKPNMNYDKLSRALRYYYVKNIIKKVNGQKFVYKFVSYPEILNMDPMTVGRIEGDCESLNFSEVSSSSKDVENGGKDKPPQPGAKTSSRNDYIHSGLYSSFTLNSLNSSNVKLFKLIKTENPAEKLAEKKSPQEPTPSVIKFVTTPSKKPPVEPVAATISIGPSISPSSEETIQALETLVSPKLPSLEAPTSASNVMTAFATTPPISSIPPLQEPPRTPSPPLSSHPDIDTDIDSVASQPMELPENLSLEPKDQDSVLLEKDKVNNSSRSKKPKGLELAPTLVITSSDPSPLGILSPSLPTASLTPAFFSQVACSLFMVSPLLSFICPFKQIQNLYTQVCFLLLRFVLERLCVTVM
# How it was run: as §1
# ETV2 = target: T10, ETV2 (Homo sapiens, UniProt O00321 1-342); conditions: protein: recombinant; tags: N-terminal GST; dsDNA, one strand shown
# T10 sequence: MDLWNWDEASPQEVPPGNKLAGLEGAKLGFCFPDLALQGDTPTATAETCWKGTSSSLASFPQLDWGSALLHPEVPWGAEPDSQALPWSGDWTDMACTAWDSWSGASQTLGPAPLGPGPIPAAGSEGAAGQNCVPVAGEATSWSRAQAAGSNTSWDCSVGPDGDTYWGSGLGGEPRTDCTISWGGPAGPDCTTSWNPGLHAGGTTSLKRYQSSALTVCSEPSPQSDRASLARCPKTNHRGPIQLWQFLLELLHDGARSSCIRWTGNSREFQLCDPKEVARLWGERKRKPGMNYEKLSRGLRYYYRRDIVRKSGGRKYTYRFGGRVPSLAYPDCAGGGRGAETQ
# How it was run: as §1
# ELF3 = target: T11, ELF3 (Homo sapiens, UniProt P78545 1-371); conditions: protein: recombinant; tags: N-terminal GST; dsDNA, one strand shown
# T11 sequence: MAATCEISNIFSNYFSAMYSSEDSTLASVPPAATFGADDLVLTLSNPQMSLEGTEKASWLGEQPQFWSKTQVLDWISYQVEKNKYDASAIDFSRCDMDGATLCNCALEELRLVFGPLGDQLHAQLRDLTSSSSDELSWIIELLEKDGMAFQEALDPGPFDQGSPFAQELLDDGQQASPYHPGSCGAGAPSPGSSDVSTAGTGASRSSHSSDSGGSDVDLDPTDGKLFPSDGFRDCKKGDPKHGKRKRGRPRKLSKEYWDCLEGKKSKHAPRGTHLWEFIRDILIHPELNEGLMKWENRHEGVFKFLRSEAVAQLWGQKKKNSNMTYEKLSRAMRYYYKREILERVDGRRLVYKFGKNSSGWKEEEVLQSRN
# How it was run: as §1
# CRX = CRX (Homo sapiens, UniProt O43186 1-299); conditions: protein: recombinant; tags: N-terminal GST; dsDNA, one strand shown
# Chain of CRX (O43186 whole entry): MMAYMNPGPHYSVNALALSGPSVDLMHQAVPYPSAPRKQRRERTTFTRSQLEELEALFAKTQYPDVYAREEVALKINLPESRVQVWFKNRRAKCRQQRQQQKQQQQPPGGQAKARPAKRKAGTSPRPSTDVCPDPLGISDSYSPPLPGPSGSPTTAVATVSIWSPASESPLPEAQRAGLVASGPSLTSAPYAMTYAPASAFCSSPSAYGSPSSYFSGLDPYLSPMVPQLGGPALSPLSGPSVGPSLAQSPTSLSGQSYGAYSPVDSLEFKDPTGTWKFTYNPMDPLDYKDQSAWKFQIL
# How it was run: as §1
# ETV1 = ETV1 (Homo sapiens, UniProt P50549 1-477); conditions: protein: recombinant; tags: N-terminal GST; dsDNA, one strand shown
# Chain of ETV1 (P50549 whole entry): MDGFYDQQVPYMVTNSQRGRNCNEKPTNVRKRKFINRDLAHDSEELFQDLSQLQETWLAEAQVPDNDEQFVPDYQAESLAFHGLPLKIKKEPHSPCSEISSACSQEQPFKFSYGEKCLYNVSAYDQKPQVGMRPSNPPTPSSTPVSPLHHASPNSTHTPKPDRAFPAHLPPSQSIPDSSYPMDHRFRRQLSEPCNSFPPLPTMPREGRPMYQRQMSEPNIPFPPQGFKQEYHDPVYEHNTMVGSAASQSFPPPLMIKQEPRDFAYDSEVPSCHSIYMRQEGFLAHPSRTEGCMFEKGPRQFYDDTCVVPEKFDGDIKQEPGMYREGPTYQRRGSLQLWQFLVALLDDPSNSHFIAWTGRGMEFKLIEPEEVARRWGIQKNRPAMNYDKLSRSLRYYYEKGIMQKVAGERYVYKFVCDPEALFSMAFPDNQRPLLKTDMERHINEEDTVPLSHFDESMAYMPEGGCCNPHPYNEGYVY
# How it was run: as §1
sequence,measurement,setting,value
TTTACC,binding signal,FLI1,"1.28 fold enrichment (6-mer frequency, TF over GST control)"
same,binding signal,ELK1,"1.2 fold enrichment (6-mer frequency, TF over GST control)"
same,binding signal,GABPA,"1.24 fold enrichment (6-mer frequency, TF over GST control)"
same,binding signal,ERG,"1.18 fold enrichment (6-mer frequency, TF over GST control)"
same,binding signal,ELF1,"1.23 fold enrichment (6-mer frequency, TF over GST control)"
same,binding signal,EHF,"1.31 fold enrichment (6-mer frequency, TF over GST control)"
same,binding signal,SPI1,"1.17 fold enrichment (6-mer frequency, TF over GST control)"
same,binding signal,SPIB,"1.21 fold enrichment (6-mer frequency, TF over GST control)"
same,binding signal,ELK3,"1.37 fold enrichment (6-mer frequency, TF over GST control)"
same,binding signal,FEV,"1.32 fold enrichment (6-mer frequency, TF over GST control)"
same,binding signal,ETV5,"1.29 fold enrichment (6-mer frequency, TF over GST control)"
same,binding signal,HSF1,"1.25 fold enrichment (6-mer frequency, TF over GST control)"
same,binding signal,SPIC,"1.17 fold enrichment (6-mer frequency, TF over GST control)"
same,binding signal,ELF4,"1.24 fold enrichment (6-mer frequency, TF over GST control)"
same,binding signal,ELK4,"1.41 fold enrichment (6-mer frequency, TF over GST control)"
same,binding signal,ETV2,"1.3 fold enrichment (6-mer frequency, TF over GST control)"
same,binding signal,ELF3,"1.2 fold enrichment (6-mer frequency, TF over GST control)"
same,binding signal,CRX,"1.48 fold enrichment (6-mer frequency, TF over GST control)"
same,binding signal,ETV1,"1.16 fold enrichment (6-mer frequency, TF over GST control)"
